Only some compounds are listed: those with a hit (about 12% of all), similar ones and a draw of the others.
HP1b binding inh – HP1-beta chromodomain-methylated histone interaction inhibition; AID 540317; 390,000 tested, 0.56% active; AlphaScreen HP1-beta / biotin-H3K9me3 peptide binding; P83916; Potency, µM (highest dose often 114 µM), for the others: top-dose activity change, negative = inhibition, hits mostly inhibitors; note: nearly all actives have a fitted effect of over 70% in size
Target sequence (P83916 whole entry, looked up): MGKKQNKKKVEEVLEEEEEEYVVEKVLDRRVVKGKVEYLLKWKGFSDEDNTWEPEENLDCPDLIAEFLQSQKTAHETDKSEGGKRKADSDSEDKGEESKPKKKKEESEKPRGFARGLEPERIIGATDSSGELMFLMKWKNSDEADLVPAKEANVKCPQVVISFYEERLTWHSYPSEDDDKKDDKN
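AlphaScreen: HP1-beta (50 nM) preformed 30 min with biotin-H3(1-18)K9me3 peptide (50 nM) in PBS pH 7.4, 0.01% Tween-20. Compound added for 30 min at RT, then streptavidin donor/nickel chelate acceptor beads (10 ug/mL) for 30 min.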
Sfp PPTase inh – Sfp phosphopantetheinyl transferase inhibition; Q9F4F7; Biochemical Sfp PPTase activity, qHTS; Potency, µM, without a hit: largest response in the series, negative = inhibition, most hits filed as inhibitors; 310,000 tested, 3.5% active; AID 1490;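 note: the enzyme is Sfp with the accession as filed and its product quenches rhodamine fluorescence; 0% = enzyme reaction without inhibitor and -100% = no enzyme wells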
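Sfp 15 nM + cpd, 15 min RT; start w/ rhodamine-CoA 5 uM, BHQ-2-YbbR 12.5 uM (final); 50 mM Hepes pH 7.6, 10 mM MgCl2, 0.01% NP-40, 0.01% BSA; read 525/598 nm at 0 and 30 min.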
BAZ2B inh – BAZ2B (human) inhibition | Q9UIF8 | AlphaScreen BAZ2B-H3K14Ac peptide displacement | Potency, µM (highest dose often 114 µM), for the others: at the top dose activity change, negative = inhibition, most hits filed as inhibitors | 360,000 tested, 4.4% active; note: % is set by controls: 0 for no effect and ±100 for the full control effect; nearly all actives have a fitted effect of over 60% in size
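Protein-peptide AlphaScreen: BAZ2B 50 nM, b-H3K14Ac 50 nM, 1x PBS pH 7.4 + 0.01% Tween-20. Preincubation 30 min RT; cpd 30 min RT (top 110 uM); beads 20 min RT, light-protected.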
JMJD2A Tudor inh – blocks the human JMJD2A Tudor domain. 390,000 tested, 4.4% active. AlphaScreen JMJD2A-Tudor / H3K4me3 peptide binding. O75164. Potency, µM (titrated, usually from 114 µM), inactives show top-dose activity change, negative = inhibition, most hits filed as inhibitors; note: % is set by controls: 0 for no effect and ±100 for the full control effect; nearly all actives have a fitted effect of over 50% in size
G9a inh – G9a (human) methyltransferase inhibition; Q96KQ7; G9a H3K9 monomethylation, AlphaScreen, 2 h; Potency, µM (top dose mostly 102 µM), inactives show at the top dose activity, negative = inhibition, usual class: inhibitors; 350,000 tested, 8.8% active; AID 504332; note: % is set by controls: 0 for no effect and ±100 for the full control effect; nearly all actives have a fitted effect of over 75% in size
Target sequence (Q96KQ7 913-1193 limits assumed): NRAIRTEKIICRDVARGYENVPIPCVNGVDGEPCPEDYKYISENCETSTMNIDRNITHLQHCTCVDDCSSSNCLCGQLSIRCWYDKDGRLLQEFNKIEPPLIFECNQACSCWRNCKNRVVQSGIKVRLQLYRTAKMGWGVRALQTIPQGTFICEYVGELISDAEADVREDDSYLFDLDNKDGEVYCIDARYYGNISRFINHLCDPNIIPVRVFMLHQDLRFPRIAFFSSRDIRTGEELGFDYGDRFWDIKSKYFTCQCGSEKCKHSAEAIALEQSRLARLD
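G9a (20 nM) was preincubated 15 min with compound, then reacted 2 h at room temperature with 500 nM biotin-H3K9 peptide and 20 µM SAM. Monomethyl-H3K9 detected by AlphaScreen using anti-H3K9me1 antibody.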
L3MBTL1 inh – inhibitors of human L3MBTL1 | Q9Y468 | AlphaScreen L3MBTL1–H3K9me1 peptide binding | Potency, µM (titrated, usually from 57.1 µM), for the others: at the top dose activity, negative = inhibition, usual class: inhibitors | 230,000 tested, 0.66% active; note: % is set by controls: 0 for no effect and ±100 for the full control effect; nearly all actives have a fitted effect of over 60% in size
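Read-out is AlphaScreen signal from streptavidin donor and nickel chelate acceptor beads (10 ug/mL final each) bridging L3MBTL1 (50 nM) and biotinylated K9-monomethylated H3(1-15) peptide (75 nM), after 30 min compound exposure at room temperature.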
Active calls of the source: *; u = inconclusive; x = not tested or not shown; ! = a repeat was not active; [ ] = remark or other dose. Calls come from the whole dose curve; as a rule, active = well fitted curve in the direction sought with a large enough effect; inconclusive = small, poorly fitted or top-dose-only effect, or another doubt; inactive = no such curve, though single readings can be large; an effect the other way counts as inactive or inconclusive. Potency is the fitted concentration of half-maximal effect.

SMILES	HP1b binding inh	Sfp PPTase inh	BAZ2B inh	JMJD2A Tudor inh	G9a inh	L3MBTL1 inh
O=C(Nc1ccc(F)cc1F)c1cc2nc(-c3ccco3)cc(C(F)(F)Cl)n2n1	44%	x	4%	-18%	24%[59 µM]	x
CC(=O)N(CC(=O)O)c1ccccc1C(=O)O	12%	9%	-1%	-1%	18µM*	-4%
Cc1ccc(CN2COc3ccc4c(-c5ccccc5)cc(=O)oc4c3C2)cc1	89%	x	2%	1%	27%[59 µM]	x
COc1ccccc1S(=O)Cc1ccc(C(=O)NCc2ccccc2Cl)o1 (configuration not stated)	-10%	u	8%	35µM*	3.5µM*	x
Cc1ccc(C(=O)NCC(c2cccnc2)N2CCc3ccccc32)cc1C (configuration not stated)	-16%	x	u	u	u	x
COc1cc(OC)c(NC(=O)CSC2=Nc3ccccc3N=C(c3ccc(F)cc3)C2)cc1Cl	-7%[57 µM]	x	u	-32%	0%[59 µM]	x
COc1cc(OC)cc(-c2n[nH]c(=S)n2-c2cc(OC)ccc2OC)c1	20%	-2%	-1%	7.9µM*	u	x
CCOc1ccccc1NC(=O)Nc1nnc(N2CCCCCC2)s1	35%	x	-9%	-5%	u	x
O=C(Nc1ccc(N2CCCC2)c(Cl)c1)c1cccnc1	1%	0%	5%	-31%	8.9µM*	u
COc1ccc(C(c2nnnn2CC2CCCO2)N2CCN(c3ccc(F)cc3)CC2)cc1 (configuration not stated)	40%	-22%	56µM*	-3%[11.4 µM]	-48%[12.7 µM]	x
CC1(C)CC(Nc2ccc(Nc3ccccc3)cc2)CC(C)(C)N1	u	20µM*	35µM*	45µM*	u	u
Cc1ccccc1NC(=O)CN1C(=O)CCn2nc(-c3cccn3C)cc21	3%[57 µM]	x	-34%	-21%	-33%[59 µM]	x
CCOC(=O)[C@H]1[C@H]2COc3ccc(Br)cc3[C@@H]2N2C(=O)CN(Cc3ccc(OC)cc3)C(=O)[C@@]12C	16%	x	-2%	-23%	16%[2.33 µM]	-10%
Nc1ccccc1SCC(=O)Nc1nccs1	34%	10%	-2%	4%[57.1 µM]	u	2%
CC(C)c1nnc(NC(=O)c2nc(S(=O)(=O)Cc3ccccc3)ncc2Cl)s1	4%[57 µM]	-7%	50µM*!	-25%	8.9µM*	x
Cc1cc2ccccc2nc1SCC(=O)NC1CCCC1	-1%	13%	4%	14µM*	2%	-3%
CCC(CC)N1CCN(Cc2nc3ccc([N+](=O)[O-])cc3c(=O)n2-c2ccccc2F)CC1	-16%	2%	-3%	-18%	-21%	x
COc1cccc(/C=N/n2c(-c3cc(C)[nH]n3)n[nH]c2=S)c1OC	4%	-29%	-36%	1.8µM*	x	-5%
CSc1ccc(C2C(C#N)=C(N)Oc3c2ccc(=O)c2c(C)oc(C)c32)cc1 (configuration not stated)	u	56µM*	u	56µM*	32µM*	u
CN1CCN(C(=S)c2cn(Cc3ccccc3)c3ccccc23)CC1	7%	7%	u	u	45µM*	x
CC(C)C(=O)c1cc2c(cc1NC(=O)c1ccccc1F)OCCO2	126%	x	44%	30%	22%[59 µM]	x
COc1nccnc1NS(=O)(=O)c1ccc(NC(=S)NC(=O)c2cccc(F)c2)cc1	-29%	3%	u	u	u	-2%
Cc1ccccc1N1C(=O)c2cc(N)ccc2N/C1=C\F	x	3%	x	x	-2%[12.7 µM]	x
Nc1nc(-c2ccc(-c3ccccc3)cc2)cs1	-8%	-40%	-32%	-23%	45µM*	0%
NC(=O)CSc1nnc(-c2ccc(S(=O)(=O)N3CCCC3)cc2)n1CC1CCCO1 (configuration not stated)	17%	17%	3%	-4%	41%	-3%
SMILES	HP1b binding inh	Sfp PPTase inh	BAZ2B inh	JMJD2A Tudor inh	G9a inh	L3MBTL1 inh
N/C(=N\OC(=O)COc1ccc2ccccc2c1)c1ccccn1	14%	89µM*	6%	u	2%[0.501 µM]	11%
COc1ccc(N2CCN(C(=O)c3ccc(CS(=O)Cc4ccc(Cl)cc4)o3)CC2)cc1 (configuration not stated)	-6%	1%	u	u	50µM*	x
O=C(Nc1cccc(-c2nc3ccccc3c(=O)o2)c1)c1ccccc1	u	-10%	-32%	25µM*	-28%[59 µM]	x
CC(=O)c1ccc(NC(=O)NCCc2c[nH]c3ccccc23)cc1	19%	x	-36%	u	-11%[59 µM]	x
O=C(C=C1SCCS1)/C=C/c1ccco1	u	45µM*	50µM*	45µM*	40µM*	u
O=C(C1CCN(S(=O)(=O)c2ccccc2)CC1)N1CCCCC1	14%	2%	-11%	8%	27%	x
COc1ccc(C(C)(C)C)cc1NC(=S)NCCN1CCOCC1	-13%	18µM*	-13%	-18%	45µM*	u
CC1(c2ccccc2Cl)NC(=O)N(CC(=O)Nc2ccc(N3CCOCC3)cc2)C1=O (configuration not stated)	17%	x	x	-4%	x	-4%
Nc1nc(=S)c2ncn([C@@H]3O[C@H](CO)[C@@H](O)[C@H]3O)c2[nH]1	u	x	u	5µM*	1.8µM*	-1%
O=C(Cc1cccs1)NCc1cccc(Cl)c1	48%	13%	6%	89µM*	26%	x
CC(=O)N(c1ccc2oc(=O)sc2c1)S(=O)(=O)c1cccc2cccnc12	22%	-13%	-19%	-12%	22µM*	x
O=C(O)CC12CC3CC(C1)CC(n1ncc(NCc4ccccc4Cl)c(Cl)c1=O)(C3)C2	24%	-17%	-10%	-6%	u	10%
c1ccc2c(c1)[nH]c1ccccc12	23%	x	x	-8%	x	x
Cc1nnc(SCC(=O)N(C)c2c(N)n(Cc3ccccc3)c(=O)[nH]c2=O)n1Cc1ccccc1	23%	4%	-16%	-4%	-21%	0%
O=C(NCCN1CCOCC1)c1c(O)nc2sccn2c1=O	4%	x	-28%	32µM*	u	-11%
O=C(CCl)Nc1cc(SCC(O)CO)cc([N+](=O)[O-])c1 (configuration not stated)	46%	71µM*	-36%	-24%	50µM*	-14%
C/C(CCC(C)C)=N\NC(=S)NCc1ccccc1	-10%	-13%	u	56µM*	45µM*	-10%
Cc1cc(NC(=O)CN(C)S(=O)(=O)c2ccc3c(c2)CCC(=O)N3)ccc1Br	11%	x	-3%	-12%	-47%[59 µM]	x
O=C(Cc1ccc(F)cc1)Nc1ccc(F)c([N+](=O)[O-])c1	17%	11%	-8%	-4%	-1%	2%

High-throughput results (PubChem BioAssay)
